# Records with an inconclusive call do not appear. The source made the active and inactive calls. Calls follow the shape of the full dose curve.
# Experiment: Confirmatory qHTS for inhibitors of SARS-S pseudo-typed particle cell entry
# Details: SARS-S pseudotyped particle cell entry, reporter luminescence; series mostly up to 57.1 µM; activity change, negative = inhibition: at the top concentration
SMILES,"activity change, negative = inhibition",Potency
CCn1cc(C(=O)O)c(=O)c2cc(F)c(N3CCNC(C)C3)c(F)c21 (stereo not drawn),-1.43% (inactive),
CN(C)CC/C=C1\c2ccccc2Sc2ccc(Cl)cc21,,21500 nM (active)
O=c1c(C2CC(c3ccc(-c4ccc(Br)cc4)cc3)Cc3ccccc32)c(O)sc2ccccc12 (stereo not drawn),,13600 nM (active)
CCN(CC)CCNC(=O)c1c(C)[nH]c(/C=C2\C(=O)Nc3ccc(F)cc32)c1C,,6070 nM (active)
Cc1c(N)nc(C(CC(N)=O)NCC(N)C(N)=O)nc1C(=O)NC(C(=O)NC(C)C(O)C(C)C(=O)NC(C(=O)NCCc1nc(-c2nc(C(=O)NCCCN[C@@H](C)c3ccccc3)cs2)cs1)C(C)O)C(O[C@@H]1O[C@@H](CO)[C@@H](O)[C@H](O)[C@@H]1O[C@H]1O[C@H](CO)[C@@H](O)[C@H](OC(N)=O)[C@@H]1O)c1cnc[nH]1 (stereo partly drawn),,857 nM (active)
Oc1c(Cl)cc(Cl)c(Cl)c1Cc1c(O)c(Cl)cc(Cl)c1Cl,,1210 nM (active)
O=C1CCc2ccc(OCCCCN3CCN(c4cccc(Cl)c4Cl)CC3)cc2N1,,19200 nM (active)
CCCCCCCCCCCCCC[n+]1ccc(C)cc1,,3830 nM (active)
CC(C)C[C@H](NC(=O)[C@H](CCc1ccccc1)NC(=O)CN1CCOCC1)C(=O)N[C@@H](Cc1ccccc1)C(=O)N[C@@H](CC(C)C)C(=O)[C@@]1(C)CO1,,681 nM (active)
C[C@]12CC[C@H](O)C[C@H]1CCC1C2CC[C@]2(C)[C@@H](c3ccc(=O)oc3)C[C@H]3O[C@]132 (stereo partly drawn),,5410 nM (active)
Cc1cn([C@H]2C[C@H](N=[N+]=[N-])[C@@H](CO)O2)c(=O)[nH]c1=O,,271 nM (active)
COc1cccc2c1C(=O)c1c(O)c3c(c(O)c1C2=O)C[C@@](O)(C(C)=O)C[C@@H]3O[C@H]1C[C@H](N)[C@H](O)[C@H](C)O1,,2150 nM (active)
CC[C@@]1(O)C(=O)OCc2c1cc1n(c2=O)Cc2cc3c([N+](=O)[O-])cccc3nc2-1,,124 nM (active)
CN1CCCCC1CCN1c2ccccc2Sc2ccc(S(C)=O)cc21 (stereo not drawn),,27100 nM (active)
C=CC(=O)Nc1cc(Nc2nccc(-c3cn(C)c4ccccc34)n2)c(OC)cc1N(C)CCN(C)C,,1520 nM (active)
N#CC(c1ccc(Cl)cc1)c1c(Cl)cc(-n2ncc(=O)[nH]c2=O)cc1Cl (stereo not drawn),,19200 nM (active)
CCC(C)(C)C(=O)O[C@H]1C[C@@H](C)C=C2C=C[C@H](C)[C@H](CC[C@@H]3C[C@@H](O)CC(=O)O3)[C@H]21,,607 nM (active)

SMILES,"activity change, negative = inhibition",Potency
C[n+]1c2cc(N)ccc2cc2ccc(N)cc21 (tested in a mixture with another compound),,6810 nM (active)
CN[C@H]1CC[C@@H](c2ccc(Cl)c(Cl)c2)c2ccccc21,,19200 nM (active)
O=C(O)c1cc(O)c2c(c1)[C@H]([C@H]1c3cc(C(=O)O)cc(O)c3C(=O)c3c(O[C@@H]4O[C@H](CO)[C@@H](O)[C@H](O)[C@H]4O)cccc31)c1cccc(O[C@@H]3O[C@H](CO)[C@@H](O)[C@H](O)[C@H]3O)c1C2=O,-58.3% [at 33 µM] (inactive),
COC(=O)C1=C(C)NC(C)=C(C(=O)OCC(C)C)C1c1ccccc1[N+](=O)[O-] (stereo not drawn),,19200 nM (active)
CC[C@@]1(O)C(=O)OCc2c1cc1n(c2=O)Cc2cc3c(CN(C)C)c(O)ccc3nc2-1,,764 nM (active)
NCCNc1ccc(NCCN)c2c1C(=O)c1ccncc1C2=O,,857 nM (active)
CCN1CCN(Cc2ccc(Nc3ncc(F)c(-c4cc(F)c5nc(C)n(C(C)C)c5c4)n3)nc2)CC1,,961 nM (active)
CC[C@@]1(O)C(=O)OCc2c1cc1n(c2=O)Cc2c-1nc1ccccc1c2/C=N/OC(C)(C)C,,85.7 nM (active)
CCN(CC)Cc1cc(Nc2ccnc3cc(Cl)ccc23)ccc1O,,8570 nM (active)
COc1ccc2cc1Oc1ccc(cc1)C[C@H]1c3c(cc4c(c3Oc3cc5c(cc3OC)CCN(C)[C@@H]5C2)OCO4)CCN1C,,2150 nM (active)
CC(=O)[C@]1(O)Cc2c(O)c3c(c(O)c2[C@@H](O[C@H]2C[C@H](N)[C@H](O)[C@H](C)O2)C1)C(=O)c1ccccc1C3=O,,6070 nM (active)
CC(C)OC(=O)[C@H](C)N[P@](=O)(CO[C@H](C)Cn1cnc2c(N)ncnc21)Oc1ccccc1,,171 nM (active)
CC(C)(C)C(=O)OCOP(=O)(COCCn1cnc2c(N)ncnc21)OCOC(=O)C(C)(C)C,,38.3 nM (active)
COc1cccc2c1C(=O)c1c(O)c3c(c(O)c1C2=O)C[C@@](O)(C(=O)CO)CC3OC1CC(N2CCOC(OC)C2)C(O)C(C)O1 (stereo partly drawn),,96.1 nM (active)
Cc1ccc(NC(=O)c2ccc(CN3CCN(C)CC3)cc2)cc1Nc1nccc(-c2cccnc2)n1,,30400 nM (active)
C=C(C)[C@H]1Cc2c(ccc3c2O[C@@H]2COc4cc(OC)c(OC)cc4[C@@H]2C3=O)O1,,34.1 nM (active)
